# Results published in PubChem BioAssay (NCATS).
# Records with an inconclusive call do not appear. Entries that show only a call come without a potency. Values without a mark were called inactive. Active and inactive are the calls of the source. Calls follow the shape of the full dose curve.
# Assays:
# [1] = Primary qHTS for inhibitors of SARS-S pseudo-typed particle cell entry (AID 1479145); also: nearly all actives have a fitted effect of over 45% in size; as to activity change, negative = inhibition: series mostly up to about 57 µM
# [2] = Primary qHTS for Huh7 cytotoxicity: counterscreen for inhibitors of MERS-S pseudotyped particle cell entry (AID 1479147)
# Potency is read from the fitted curve at half-maximal effect.
structure (smiles),measurement,setting,value
CC[N+](C)(C)c1cccc(O)c1,Potency,[1],inactive
same,Potency,[2],inactive
COc1ccccc1Oc1c(NS(=O)(=O)c2ccc(C(C)(C)C)cc2)nc(-c2ncccn2)nc1OCCO,Potency,[1],inactive
same,Potency,[2],inactive
CCn1cc(C(=O)O)c(=O)c2cc(F)c(N3CCNCC3)cc21,Potency,[1],inactive
same,Potency,[2],inactive
COc1ccccc1OCC(O)COC(N)=O (stereo not drawn),Potency,[1],inactive
same,Potency,[2],inactive
NC(=O)OCC(COC(N)=O)c1ccccc1,Potency,[1],inactive
same,Potency,[2],inactive
CC(=O)O[C@]1(C(C)=O)CC[C@H]2[C@@H]3C=C(C)C4=CC(=O)CC[C@]4(C)[C@H]3CC[C@@]21C,Potency,[1],inactive
same,Potency,[2],inactive
O=c1[nH]cnc2c1ncn2[C@H]1CC[C@@H](CO)O1,Potency,[1],inactive
same,Potency,[2],inactive
CN/C(=C\[N+](=O)[O-])NCCSCc1ccc(CN(C)C)o1,Potency,[1],inactive
same,Potency,[2],inactive
CC1(C)S[C@@H]2[C@H](NC(=O)C(C(=O)O)c3ccccc3)C(=O)N2[C@H]1C(=O)O (stereo partly drawn),Potency,[1],inactive
same,Potency,[2],inactive
O=NN(CCCl)C(=O)NCCCl,Potency,[1],inactive
same,Potency,[2],inactive
CCCNC(=O)NS(=O)(=O)c1ccc(Cl)cc1,Potency,[1],inactive
same,Potency,[2],inactive
CC(=O)[C@]1(O)Cc2c(O)c3c(c(O)c2[C@@H](O[C@H]2C[C@H](N)[C@H](O)[C@H](C)O2)C1)C(=O)c1ccccc1C3=O,Potency,[1],8.91 µM (active)
same,Potency,[2],7.08 µM (active)
CCOC(=O)[C@H](CCc1ccccc1)N[C@@H](C)C(=O)N1[C@H](C(=O)O)C[C@@H]2CCC[C@@H]21,Potency,[1],inactive
same,Potency,[2],inactive
Cc1cccc(Nc2ccncc2S(=O)(=O)NC(=O)NC(C)C)c1,Potency,[1],inactive
same,Potency,[2],inactive
C[C@@H](O)[C@H]1C(=O)N2C(C(=O)O)=C(S[C@@H]3CN[C@H](CNS(N)(=O)=O)C3)[C@H](C)[C@H]12,Potency,[1],inactive
same,Potency,[2],inactive
CN(CCOc1ccc(CC2SC(=O)NC2=O)cc1)c1ccccn1 (stereo not drawn),Potency,[1],inactive
same,Potency,[2],inactive
CC(C)(C)C(=O)OCOP(=O)(COCCn1cnc2c(N)ncnc21)OCOC(=O)C(C)(C)C,Potency,[1],inactive
same,Potency,[2],inactive
N[C@@H](C(=O)N[C@@H]1C(=O)N2C(C(=O)O)=C(Cl)CS[C@H]12)c1ccccc1,"activity change, negative = inhibition",[1],-16.1% [at 11.4 µM]
same,outcome,[2],inactive [at 11.4 µM]
O=C(O)c1cn(C2CC2)c2cc(N3CCNCC3)c(F)cc2c1=O,Potency,[1],inactive
same,Potency,[2],inactive
Cn1c(=O)c2c(ncn2CC(O)CO)n(C)c1=O (stereo not drawn),Potency,[1],inactive
same,Potency,[2],inactive
C[C@@H]1C[C@H]2[C@@H]3CCC4=CC(=O)C=C[C@]4(C)[C@@]3(F)[C@@H](O)C[C@]2(C)[C@@]1(O)C(=O)CO,Potency,[1],inactive
same,Potency,[2],inactive
NC(=O)NO,Potency,[1],inactive
same,Potency,[2],inactive
CC(C)Nc1cccnc1N1CCN(C(=O)c2cc3cc(NS(C)(=O)=O)ccc3[nH]2)CC1,Potency,[1],inactive
same,Potency,[2],inactive
O=C(OC1C[C@H]2CC[C@@H](C1)[N+]21CCCC1)C(O)(c1ccccc1)c1ccccc1 (stereo partly drawn),Potency,[1],inactive
same,Potency,[2],inactive
CN(C)[C@@H]1C(=O)C(C(N)=O)=C(O)[C@@]2(O)C(=O)C3=C(O)c4c(O)ccc(Cl)c4[C@@H](O)[C@H]3C[C@@H]12,Potency,[1],inactive
same,Potency,[2],inactive
CCCN1C[C@H](CSC)C[C@@H]2c3cccc4[nH]cc(c34)C[C@H]21,Potency,[1],inactive
same,Potency,[2],inactive
COc1ccccc1OCC(O)CN1CCN(CC(=O)Nc2c(C)cccc2C)CC1 (stereo not drawn),Potency,[2],inactive
O=C1NC(c2ccccc2)(c2ccccc2)C(=O)N1COP(=O)(O)O,Potency,[1],inactive
same,Potency,[2],inactive
Cc1cc2c(s1)Nc1ccccc1N=C2N1CCN(C)CC1,Potency,[2],inactive
CN(C)CCC=C1c2ccccc2C=Cc2ccccc21,Potency,[2],inactive
CC(=O)O[C@]1(C(C)=O)CC[C@H]2[C@@H]3C=C(Cl)C4=CC(=O)[C@@H]5C[C@@H]5[C@]4(C)[C@H]3CC[C@@]21C,Potency,[2],inactive
COc1cc(Cc2cnc(N)nc2N)cc(OC)c1OC,Potency,[1],inactive
same,Potency,[2],inactive
COc1ccc([C@@H]2Sc3ccccc3N(CCN(C)C)C(=O)[C@@H]2OC(C)=O)cc1,Potency,[2],inactive
CCc1ccc(CCOc2ccc(CC3SC(=O)NC3=O)cc2)nc1 (stereo not drawn),Potency,[2],inactive
O=c1[nH]cc(F)c(=O)[nH]1,Potency,[1],inactive
same,Potency,[2],inactive
CN(C)CCc1c[nH]c2ccc(C[C@H]3COC(=O)N3)cc12,Potency,[2],inactive
Cc1nc2n(c(=O)c1CCN1CCC(c3noc4cc(F)ccc34)CC1)CCCC2,Potency,[2],inactive
CC(C(=O)O)c1cccc(C(=O)c2ccccc2)c1 (stereo not drawn),Potency,[2],inactive
CO[C@@]12[C@H](COC(N)=O)C3=C(C(=O)C(C)=C(N)C3=O)N1C[C@@H]1N[C@@H]12,Potency,[2],inactive
